According to PubChem BioAssay (NCATS):
Records with an inconclusive call do not appear. Activity calls are given as the source filed them. Unless noted, calls come from the whole dose curve; as a rule, active = well fitted curve in the direction sought with a large enough effect; inconclusive = small, poorly fitted or top-dose-only effect, or another doubt; inactive = no such curve, though single readings can be large; an effect the other way counts as inactive or inconclusive.

Columns and labels:
[1] = AP1 Signaling Pathway (AID 357; active = well fitted curve in either direction with a large enough effect, not every such curve was filed as active;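 note: ME-180 reporter cells stimulated with EGF at its EC50 level; % is set by controls: 0 for no effect and ±100 for the full control effect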)
Outline: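 Modulation of EGF-driven AP-1 transcription was assessed with a beta-lactamase reporter in ME-180 cells. Compound and EC50 EGF were co-incubated 5 hours at 37 °C before 2.5-hour CCF4 loading at room temperature and dual-emission reading.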

[2] = target: Cytochrome P450 1A2 (Homo sapiens) (UniProt P05177); test: p450-cyp1a2 (AID 410; calls by dose curve;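 note: -100% = full effect of reference inhibitor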)
Sequence of Cytochrome P450 1A2 (Homo sapiens) (P05177 whole entry, looked up): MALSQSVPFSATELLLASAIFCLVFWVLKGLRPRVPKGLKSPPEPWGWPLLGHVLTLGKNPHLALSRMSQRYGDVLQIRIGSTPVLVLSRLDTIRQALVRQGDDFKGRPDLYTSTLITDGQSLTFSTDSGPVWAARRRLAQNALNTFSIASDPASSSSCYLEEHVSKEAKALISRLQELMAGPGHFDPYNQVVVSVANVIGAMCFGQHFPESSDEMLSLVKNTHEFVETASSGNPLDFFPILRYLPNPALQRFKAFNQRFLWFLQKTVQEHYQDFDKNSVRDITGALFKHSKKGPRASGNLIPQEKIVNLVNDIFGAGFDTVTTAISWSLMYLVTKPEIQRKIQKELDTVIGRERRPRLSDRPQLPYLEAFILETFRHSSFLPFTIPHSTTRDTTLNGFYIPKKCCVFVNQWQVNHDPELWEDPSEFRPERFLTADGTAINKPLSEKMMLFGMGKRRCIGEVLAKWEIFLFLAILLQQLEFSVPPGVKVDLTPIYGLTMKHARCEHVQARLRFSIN
Outline: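 Luminescent readout of luciferin formed from Luciferin-ME by human CYP1A2; data normalized against complete inhibition by 57 uM furafylline. Enzyme 20nM, substrate 100uM at Km, 100mM KPO4 buffer, 60 min reaction at room temperature.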

[3] = NFAT Signaling Pathway (AID 444; active = well fitted curve in either direction with a large enough effect, not every such curve was filed as active;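 note: carbachol stimulus at about its EC50 of 1 µM final; % is set by controls: 0 for no effect and ±100 for the full control effect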); details: Jurkat NFAT-bla M1, carbachol, beta-lactamase ratio, 5 h; at 17.2 µM (top of the series) unless noted
Outline: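 Jurkat cells carrying an NFAT-driven β-lactamase reporter and co-transfected muscarinic M1 receptor were treated with compound plus carbachol (1 uM final, an EC50 level) for 5 h at 37 °C. CCF4 loading followed for 1 h at RT; 460/530 nm ratio gave %activity.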

[4] = Stat Signaling Pathway (AID 446; active = well fitted curve in either direction with a large enough effect, not every such curve was filed as active;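 note: ME-180 cervical cancer cells given 40 pM IL-6 alongside compound; SIE-controlled beta-lactamase reporter measured as 460/530 nm FRET emission ratio; % is set by controls: 0 for no effect and ±100 for the full control effect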)
Outline: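 ME-180 SIE-bla cells; overnight plating; cpd + IL-6 40 pM, 5 h, 37 C; LiveBLAzer 2.5 h RT; 460/530 nm emission ratio. Normalized to 300 pM IL-6 and 125 nM JAK inhibitor controls.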

[5] = target: Glucocorticoid receptor (Homo sapiens) (UniProt P04150); test: GR-GFP Redistribution (AID 450;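 active = compounds whose dose series gives a full or clear partial fitted curve of increased nuclear translocation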; note: potency is the fitted concentration of half-maximal effect); details: U2OS GR-GFP nuclear translocation, laser cytometry, 2 h
Sequence of Glucocorticoid receptor (Homo sapiens) (P04150 whole entry, looked up, the tested form may be a part): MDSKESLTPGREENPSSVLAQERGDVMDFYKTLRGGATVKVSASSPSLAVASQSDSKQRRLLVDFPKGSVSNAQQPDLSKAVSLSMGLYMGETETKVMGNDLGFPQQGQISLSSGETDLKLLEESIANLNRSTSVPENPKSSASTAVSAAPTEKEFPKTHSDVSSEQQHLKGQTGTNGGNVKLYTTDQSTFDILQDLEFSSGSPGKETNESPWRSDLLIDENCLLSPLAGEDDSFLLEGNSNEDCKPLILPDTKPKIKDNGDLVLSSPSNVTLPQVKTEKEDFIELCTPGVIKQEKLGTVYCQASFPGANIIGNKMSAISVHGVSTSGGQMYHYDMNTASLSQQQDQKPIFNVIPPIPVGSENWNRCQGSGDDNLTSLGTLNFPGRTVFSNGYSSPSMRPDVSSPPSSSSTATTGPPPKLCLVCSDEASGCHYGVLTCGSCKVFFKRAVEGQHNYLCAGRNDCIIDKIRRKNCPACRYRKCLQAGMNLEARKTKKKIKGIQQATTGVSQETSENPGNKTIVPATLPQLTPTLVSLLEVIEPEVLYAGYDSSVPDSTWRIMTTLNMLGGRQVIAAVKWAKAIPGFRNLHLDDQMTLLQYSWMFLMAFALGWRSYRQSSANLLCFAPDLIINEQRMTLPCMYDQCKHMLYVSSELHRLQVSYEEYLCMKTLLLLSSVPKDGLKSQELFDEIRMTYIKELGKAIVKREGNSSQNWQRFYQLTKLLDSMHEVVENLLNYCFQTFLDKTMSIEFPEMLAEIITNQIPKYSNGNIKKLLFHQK

[6] = target: Glucocorticoid receptor (Homo sapiens) (UniProt P04150); test: GR-EFC Redistribution (AID 451; calls by dose curve; note: potency is the fitted concentration of half-maximal effect); details: CHO-K1 GR-EFC translocation, beta-gal luminescence, 2 h
Outline: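 CHO-K1 cells stably expressing nuclear-localized β-gal enzyme acceptor and GR fused C-terminally to the enzyme donor fragment; ligand-driven nuclear translocation restores β-gal by complementation. Compounds titrated up to 46 uM final, 2 h at 37 °C; luminescence read.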

[7] = target: Mitogen-activated protein kinase 10 (Mus musculus) (UniProt Q61831); test: JNK3 AlphaScreen Assay (AID 530; active = well fitted curve in either direction with a large enough effect, not every such curve was filed as active;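 note: kinase came from lysate of stimulated human HepG2 cells; signal reports phosphorylation of biotinylated GST-cJun 1-79 at Ser73 with 10 µM ATP; % is set by controls: 0 for no effect and ±100 for the full control effect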)
Outline: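 Inhibitors reduce antibody binding to phosphorylated biotin-cJun, lowering AlphaScreen luminescence. Lysates from HepG2 cells pre-activated by IL-1beta plus TNF-alpha supplied JNK3; compounds were titrated.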

[8] = target: 3',5'-cyclic-AMP phosphodiesterase 4B (Homo sapiens) (UniProt Q07343); test: qHTS Assay for Inhibitors of PDE-IV (AID 607; active = well fitted activation curve with a large enough effect in the main read-out, with a control signal flat, not every such curve was filed as active; note: % of control where 0% means no effect)
Sequence of 3',5'-cyclic-AMP phosphodiesterase 4B (Homo sapiens) (Q07343 whole entry, looked up): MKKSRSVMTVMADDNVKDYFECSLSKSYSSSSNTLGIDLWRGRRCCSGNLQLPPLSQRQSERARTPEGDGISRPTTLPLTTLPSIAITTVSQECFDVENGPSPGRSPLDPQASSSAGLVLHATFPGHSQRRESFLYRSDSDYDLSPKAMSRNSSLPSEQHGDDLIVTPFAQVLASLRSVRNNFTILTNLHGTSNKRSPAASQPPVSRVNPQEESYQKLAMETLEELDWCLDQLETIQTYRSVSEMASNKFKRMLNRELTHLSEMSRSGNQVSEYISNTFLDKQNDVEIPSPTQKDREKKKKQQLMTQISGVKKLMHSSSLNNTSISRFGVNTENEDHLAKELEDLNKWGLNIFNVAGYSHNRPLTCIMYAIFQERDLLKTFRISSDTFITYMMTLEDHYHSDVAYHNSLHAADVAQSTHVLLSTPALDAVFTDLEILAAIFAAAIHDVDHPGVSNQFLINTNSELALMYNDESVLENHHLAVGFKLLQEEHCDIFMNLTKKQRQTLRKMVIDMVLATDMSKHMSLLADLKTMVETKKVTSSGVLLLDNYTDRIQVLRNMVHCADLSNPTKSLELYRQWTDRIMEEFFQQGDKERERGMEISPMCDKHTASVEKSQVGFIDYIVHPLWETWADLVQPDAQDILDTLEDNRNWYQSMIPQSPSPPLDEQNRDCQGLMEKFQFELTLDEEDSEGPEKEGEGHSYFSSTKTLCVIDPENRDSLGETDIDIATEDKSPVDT
Outline: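 ACTOne HEK293 cells carry a modified cAMP-gated CNG channel and express endogenous PDE4; plated 1000 cells/well, compounds up to 22.9 uM final. Membrane-potential dye fluorescence (ex 535/em 590) was read; parental cells received 10 uM forskolin + 100 uM RO 20-1724.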

[9] = qHTS Assay for Lipid Storage Modulators (AID 1519; calls by dose curve); details: Drosophila S3 cells, BODIPY lipid droplet/cell ratio, laser cytometry, cells loaded with oleic acid
Outline: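 Cells seeded at 5,000 per well were treated with compounds over a concentration series and loaded with oleic acid (400 uM, as added). Lipid droplet fluorescence (488 nm excitation, 500-530 nm channel) was read by laser-scanning cytometry and normalized to 20 uM Triacsin C.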

[10] = target: Ubiquitin carboxyl-terminal hydrolase 1 (Homo sapiens) (UniProt O94782); test: Inhibitors of USP1/UAF1: Pilot qHTS (AID 504865);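 note: rhodamine fluorescence freed from ubiquitin-rhodamine substrate followed over time; top concentration of the series differs between compounds; % is set by controls: 0 for no effect and ±100 for the full control effect; nearly all actives have a fitted effect of over 35% in size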
Sequence of Ubiquitin carboxyl-terminal hydrolase 1 (Homo sapiens) (O94782 whole entry, looked up): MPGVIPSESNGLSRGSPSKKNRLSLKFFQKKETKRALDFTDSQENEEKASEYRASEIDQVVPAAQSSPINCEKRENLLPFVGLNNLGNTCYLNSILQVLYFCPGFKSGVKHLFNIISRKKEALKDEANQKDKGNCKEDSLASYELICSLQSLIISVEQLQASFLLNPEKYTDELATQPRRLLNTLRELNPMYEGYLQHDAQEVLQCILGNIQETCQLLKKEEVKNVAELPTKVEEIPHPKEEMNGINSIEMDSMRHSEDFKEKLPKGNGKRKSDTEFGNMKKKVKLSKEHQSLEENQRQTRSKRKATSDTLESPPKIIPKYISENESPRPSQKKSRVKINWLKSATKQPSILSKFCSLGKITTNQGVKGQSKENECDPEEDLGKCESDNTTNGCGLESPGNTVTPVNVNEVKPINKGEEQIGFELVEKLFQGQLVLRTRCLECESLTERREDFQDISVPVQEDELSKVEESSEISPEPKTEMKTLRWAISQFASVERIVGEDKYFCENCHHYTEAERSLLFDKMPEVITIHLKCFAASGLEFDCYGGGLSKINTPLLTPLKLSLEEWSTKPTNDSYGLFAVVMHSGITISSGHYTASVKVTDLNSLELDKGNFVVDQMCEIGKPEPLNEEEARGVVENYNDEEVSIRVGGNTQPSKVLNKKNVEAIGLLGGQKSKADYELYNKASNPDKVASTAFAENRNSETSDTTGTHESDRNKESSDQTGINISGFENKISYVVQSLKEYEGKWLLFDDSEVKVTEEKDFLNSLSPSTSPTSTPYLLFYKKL
Outline: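 USP1/UAF1 complex (1nM) preincubated with compound 15 min at room temperature, then Ub-Rho substrate (150nM final) added. Fluorescence read kinetically at 480/540 nm, 6 reads every 60 seconds. Buffer: 50mM HEPES pH 7.8, 0.5mM EDTA, 0.1 mg/ml BSA, 1mM TCEP, 0.01% Tween-20.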

[11] = target: ATP-dependent 6-phosphofructokinase (Trypanosoma brucei brucei) (UniProt O15648); test: qHTS Assay to Find Inhibitors of T. brucei phosphofructokinase: hit validation (AID 492961)
Sequence of ATP-dependent 6-phosphofructokinase (Trypanosoma brucei brucei) (O15648 whole entry, looked up): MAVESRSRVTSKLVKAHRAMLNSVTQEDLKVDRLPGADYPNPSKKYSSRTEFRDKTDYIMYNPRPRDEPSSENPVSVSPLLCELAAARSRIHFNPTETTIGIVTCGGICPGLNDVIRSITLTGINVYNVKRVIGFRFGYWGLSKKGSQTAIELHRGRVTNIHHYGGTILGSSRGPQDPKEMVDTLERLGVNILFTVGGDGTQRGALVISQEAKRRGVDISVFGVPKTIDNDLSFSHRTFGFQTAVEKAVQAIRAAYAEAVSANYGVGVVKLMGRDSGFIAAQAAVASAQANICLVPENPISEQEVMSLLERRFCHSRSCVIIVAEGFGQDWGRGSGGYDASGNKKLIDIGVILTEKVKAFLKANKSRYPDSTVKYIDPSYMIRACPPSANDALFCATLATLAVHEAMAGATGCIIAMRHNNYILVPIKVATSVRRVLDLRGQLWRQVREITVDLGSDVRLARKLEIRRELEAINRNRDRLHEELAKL
Outline: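 Reaction: 0.1 M triethanolamine pH 8.0, 5 mM MgCl2, F6P 0.5 mM, ATP 0.1 mM, PFK 1.25 nM, 45 min RT. Read-out: ADP-Glo luminescence. Analysis: concentration-response fits, classed by r2 and efficacy.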

C2A = test: qHTS profiling for inhibitors of Plasmodium falciparum proliferation (AID 504749);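 note: 0% = DMSO vehicle and full inhibition = artemisinin control; nearly all actives have a fitted effect of over 60% in size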; details: P. falciparum in erythrocytes, SYBR Green DNA, 72 h; series mostly up to 12.8 µM
Outline: (§1)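 Parasite proliferation within erythrocytes, 72 h exposure. Endpoint: SYBR Green I fluorescence after overnight lysis at room temperature. Controls: 0.29 uM artemisinin, DMSO.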

CP191 = test: as above; details: P. falciparum in erythrocytes, SYBR Green DNA, 72 h; series mostly up to 12.8 µM
Outline: as §1

CP217 = test: as above; details: P. falciparum in erythrocytes, SYBR Green DNA, 72 h; series mostly up to 12.8 µM
Outline: as §1

CP250 = test: as above; details: P. falciparum in erythrocytes, SYBR Green DNA, 72 h; series mostly up to 12.8 µM
Outline: as §1

CP256 = test: as above; details: P. falciparum in erythrocytes, SYBR Green DNA, 72 h; series mostly up to 12.8 µM
Outline: as §1

FAB9 = test: as above; details: P. falciparum in erythrocytes, SYBR Green DNA, 72 h; series mostly up to 12.8 µM
Outline: as §1

JCK = test: as above; details: P. falciparum in erythrocytes, SYBR Green DNA, 72 h; series mostly up to 12.8 µM
Outline: as §1

SC27B = test: as above; details: P. falciparum in erythrocytes, SYBR Green DNA, 72 h; series mostly up to 12.8 µM
Outline: as §1

[12] = as above; details: P. falciparum in erythrocytes, SYBR Green DNA, 72 h
Outline: as §1

[13] = measured here: cell count channel max response
[14] = measured here: lipid channel max response
[15] = at 12.8 µM (top of the series), parasite line A
[16] = at 12.8 µM (top of the series), parasite line B

NC(=O)c1ncn([C@H]2O[C@@H](CO)[C@@H](O)[C@@H]2O)n1
-8.81%: max response [9, 13]
-7.48%: max response [9, 14]
inactive: outcome [1] | Potency [2] | activity change, negative = inhibition [3] -18.7% | outcome [4] | Potency [5] > 20.6 µM | Potency [6] > 20.6 µM | Potency [7] | outcome [8] | activity change, negative = inhibition ([9]; at 25.7 µM (top of the series)) 1.03% | Potency [10]

O=C1O[C@H](CN2CCOCC2)CN1/N=C\c1ccc([N+](=O)[O-])o1
inactive: outcome [1] | Potency [2] | activity change, negative = inhibition [3] -16.1% | outcome [4] | Potency [5] > 20.6 µM | Potency [6] > 20.6 µM | Potency [7] | outcome [8] | activity change, negative = inhibition ([9]; at 25.7 µM (top of the series)) -9.12% | outcome [11] | Potency [10] | Potency (C2A) | Potency (CP191) | Potency (CP217) | Potency (CP250) | Potency (CP256) | Potency (FAB9) | Potency (JCK) | Potency (SC27B)
-26.5%: max response [9, 14]
-19.2%: max response [9, 13]

O=c1[nH]c(=O)n([C@@H]2C[C@H](O)[C@H](CO)O2)cc1C(F)(F)F
-7.04%: max response [9, 13]
-7.97%: max response [9, 14]
inactive: outcome [1] | Potency [2] | activity change, negative = inhibition [3] 1.4% | outcome [4] | Potency [5] > 20.6 µM | Potency [6] > 20.6 µM | Potency [7] | activity change, negative = inhibition ([9]; at 25.7 µM (top of the series)) -0.507% | Potency [10]

CC(=O)N[C@@H](CC(=O)O)C(=O)O
inactive: outcome [1] | Potency [2] | activity change, negative = inhibition [3] -10.7% | outcome [4] | Potency [5] > 20.6 µM | Potency [6] > 20.6 µM | Potency [7] | outcome [8] | activity change, negative = inhibition ([9]; at 25.7 µM (top of the series)) -1.04% | Potency [10]
-4.28%: max response [9, 14]
-3.12%: max response [9, 13]

CCOC(=O)[C@H](CCc1ccccc1)N[C@@H](C)C(=O)N1[C@H](C(=O)O)C[C@H]2CCC[C@@H]21
-7.94%: max response [9, 14]
inactive: outcome [1] | Potency [2] | activity change, negative = inhibition [3] -18.7% | outcome [4] | Potency [5] > 20.6 µM | Potency [6] > 20.6 µM | Potency [7] | outcome [8] | activity change, negative = inhibition ([9]; at 25.7 µM (top of the series)) -3.49% | outcome [11] | activity, negative = inhibition ([12]; at 28.7 µM (top of the series), parasite line A) 14.3% | activity, negative = inhibition ([12]; at 28.7 µM (top of the series), parasite line B) 4.68% | Potency (C2A) | Potency (CP191) | Potency (CP217) | Potency (CP250) | Potency (CP256) | Potency (FAB9) | Potency (JCK) | Potency (SC27B)
-8.48%: max response [9, 13]

CO[C@H]1[C@@H](OC(N)=O)[C@H](O)[C@@H](Oc2ccc3c(O)c(NC(=O)c4ccc(O)c(CC=C(C)C)c4)c(=O)oc3c2C)OC1(C)C
-8.17%: max response [9, 14]
-8.07%: max response [9, 13]
inactive: outcome [1] | Potency [2] | activity change, negative = inhibition [3] -13.7% | outcome [4] | Potency [5] > 20.6 µM | Potency [6] > 20.6 µM | Potency [7] | outcome [8] | activity change, negative = inhibition ([9]; at 25.7 µM (top of the series)) -1.82% | outcome [11] | Potency [10] | activity, negative = inhibition [12, 15] 4.79% | activity, negative = inhibition [12, 16] -4.42% | Potency (C2A) | Potency (CP191) | Potency (CP217) | Potency (CP250) | Potency (CP256) | Potency (FAB9) | Potency (JCK) | Potency (SC27B)

C=CCN1C(=CCO)[C@H]2C[C@H]3[C@@H]1CC[C@@]31c3ccccc3N3C=C4[C@@H]5N(/C=C/2[C@H]31)c1ccccc1[C@]51CC[C@H]2[C@H]1C[C@@H]4/C(=C/CO)N2CC=C
inactive: outcome [1] | Potency [2] | activity change, negative = inhibition [3] -23.2% | outcome [4] | Potency [5] > 20.6 µM | Potency [6] > 20.6 µM | Potency [7] | activity change, negative = inhibition ([9]; at 25.7 µM (top of the series)) 0.271% | outcome [11] | activity, negative = inhibition [12, 15] 1.83% | activity, negative = inhibition [12, 16] 0.223% | Potency (C2A) | Potency (CP191) | Potency (CP217) | Potency (CP250) | Potency (CP256) | Potency (FAB9) | Potency (JCK) | Potency (SC27B)
-16.1%: max response [9, 13]
-15.8%: max response [9, 14]

CC[N+](CC)(CC)CC[C@](O)(c1ccccc1)C1CCCCC1
active: activity change, negative = inhibition [3] -68.8%
inactive: outcome [1] | Potency [2] | outcome [4] | Potency [5] > 20.6 µM | Potency [6] > 20.6 µM | Potency [7] | outcome [8] | activity change, negative = inhibition ([9]; at 25.7 µM (top of the series)) -1.33% | outcome [11] | Potency [10] | activity, negative = inhibition [12, 16] -24.4% | Potency (C2A) | Potency (CP191) | Potency (CP217) | Potency (CP250) | Potency (CP256) | Potency (JCK) | Potency (SC27B)
-19.8%: max response [9, 14]
-17.2%: max response [9, 13]

NC[C@@H]1O[C@H](O[C@@H]2[C@H](O[C@@H]3O[C@H](CO)[C@@H](COC[C@H]4O[C@@H](CN)[C@@H](O)[C@@H](O)[C@@H]4N)[C@@H]3O)[C@@H](O)[C@@H](N)C[C@H]2N)[C@@H](N)[C@H](O)[C@@H]1O
inactive: outcome [1] | Potency [2] | activity change, negative = inhibition [3] -1.32% | outcome [4] | Potency [5] > 20.6 µM | Potency [6] > 20.6 µM | Potency [7] | outcome [8] | activity change, negative = inhibition ([9]; at 25.7 µM (top of the series)) -1.17% | Potency [10]
1.11%: max response [9, 13]
2.23%: max response [9, 14]

COc1ccc(C2CC(=O)c3c(O)cc(OC4OC(COC5OC(C)C(O)C(O)C5O)C(O)C(O)C4O)cc3O2)cc1O (stereo not given)
inactive: activity change, negative = inhibition ([9]; at 57.5 µM (top of the series)) -2.69%
-19%: max response [9, 13]
-20.2%: max response [9, 14]

CC(=O)N[C@H]1[C@@H](O[C@@H](C)C(=O)O)[C@H](O)[C@H](CO)O[C@@H]1O
4.82%: max response [9, 14]
7.96%: max response [9, 13]
inactive: outcome [1] | Potency [2] | activity change, negative = inhibition [3] 4.75% | outcome [4] | Potency [5] > 20.6 µM | Potency [6] > 20.6 µM | Potency [7] | outcome [8] | activity change, negative = inhibition ([9]; at 25.7 µM (top of the series)) -1.67% | Potency [10]
